We go through 13 compounds from the supplement of paper PMC7156485.

Structures are written as SMILES.
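Further: TDF denotes transformed human dermal fibroblasts of mesenchymal origin.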

The test system of the experiment is HCC1569. Briefly: cell number relative to DMSO (% of DMSO); higher = more cells (less growth inhibition / toxicity). Conditions: concentration: 10 µM; 24 h. In short, it runs like this: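 For HCC1569 and TDF cells, compounds at 10 µM were applied for 24 h at 37 °C in triplicate in 384-well plates. Cells were fixed in 3.7% formaldehyde, stained for H1.0 and with DAPI, and imaged at ×10 over six fields per well. The endpoint, H1.0 nuclear intensity or cell number, is shown as percent of the plate control using the median of replicates. Positional effects were smoothed for HCC1569 only.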
Regarding `O=C(CCCc1ccc(-c2ccccc2F)cc1)Nc1ccc(O)cc1` [MK2a Inhibitor], the cell number came to 79. As for `CCN1CCN(C(=O)NC(C(=O)NC2C(=O)N3C(C(=O)O)=C(CSc4nnnn4C)CSC23)c2ccc(O)cc2)C(=O)C1=O` (stereo not drawn) [Cefoperazone acid], the cell number was 100. The result for `O=C(Nc1ccccc1)c1cc([N+](=O)[O-])ccc1Cl` reads 98.3; that for `CCn1c(-c2nonc2N)nc2c(C#CC(C)(C)O)ncc(OCC3CCCNC3)c21` (stereo not drawn), 72.9; that for `CCCCCOC(=O)Nc1nc(=O)n(C2OC(C)C(O)C2O)cc1F` (stereo not drawn) [Capecitabine], 102. The compound `CCCOC(=O)c1cc(O)c(O)c(O)c1` [N-Propyl gallate] came in with a cell number of 89. The result for `CN1C2CCC1CC(OC(c1ccccc1)c1ccccc1)C2.CS(=O)(=O)O` (stereo not drawn) [Benztropine mesylate] reads 97.2.

As for `O=C(NCCCCCCNC(=O)ON=C1CCCCC1)ON=C1CCCCC1`, the cell number is 96.6. For `COc1cc(C2CC(=O)c3c(O)cc(O)cc3O2)ccc1O` (stereo not drawn) [Homoeriodictyol] the value was 97.9.

`O=C1NC(=O)C(=Cc2cccc(C(F)(F)F)c2)S1` [PIM1/2 Kinase Inhibitor V] showed a cell number of 102. For `Clc1ccccc1C(c1ccccc1)(c1ccccc1)n1ccnc1` [Clotrimazole] the value was 75.1. For the compound `CN1C(CC(=O)c2ccccc2)CCCC1CC(O)c1ccccc1.Cl` (stereo not drawn) [alpha-Lobeline hydrochloride], the cell number worked out at 99.3.

Regarding `COCc1c(C(C)C)nc(C(C)C)c(C=CC(O)CC(O)CC(=O)O)c1-c1ccc(F)cc1` (stereo not drawn) [Cerivastatin], the cell number stood at 97.3.
